Source: PMC7862700, “An all-to-all approach to the identification of sequence-specific readers for epigenetic DNA modifications on cytosine”

Tests used:
Test in all cases: DAPPL (digital affinity profiling via proximity ligation, sequencing); 10 mM Tris-HCl pH 7.5, 50 mM NaCl, 1 mM DTT, 4% glycerol, room temperature, 30 min; GST-TFs on glutathione beads, 16-mer random dsDNA library, 0.1% formaldehyde crosslink after washing; high values mean tight binding
FEV = biological target: T1, FEV (Homo sapiens, UniProt Q99581 1-238); conditions: protein: recombinant; tags: N-terminal GST; dsDNA, one strand shown
T1 sequence: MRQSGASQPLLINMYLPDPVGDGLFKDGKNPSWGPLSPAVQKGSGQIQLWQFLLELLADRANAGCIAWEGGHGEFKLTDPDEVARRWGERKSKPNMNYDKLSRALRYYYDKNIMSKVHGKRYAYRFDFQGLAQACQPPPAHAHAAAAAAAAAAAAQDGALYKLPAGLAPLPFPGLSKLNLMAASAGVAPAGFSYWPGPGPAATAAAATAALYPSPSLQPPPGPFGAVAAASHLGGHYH
Method in brief: (§1)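 A tag-only sample was pooled with DNA-barcoded human transcription factors that had been expressed in yeast as GST fusions and captured on glutathione beads. The pools were incubated for 30 min at room temperature with 200 nmole of a random double-stranded 16-mer DNA library in Tris/NaCl/DTT/glycerol buffer, then washed, crosslinked with 0.1% formaldehyde, proximity-ligated (BsaI/T4 ligase, 1 h, 37 °C), PCR-amplified and sequenced on an Illumina NextSeq500. Binding signal is each hexamer's read frequency for a factor divided by its frequency for the tag-only sample.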

ETV5 = ETV5 (Homo sapiens, UniProt P41161 1-510); conditions: protein: recombinant; tags: N-terminal GST; dsDNA, one strand shown
Chain of ETV5 (P41161 whole entry): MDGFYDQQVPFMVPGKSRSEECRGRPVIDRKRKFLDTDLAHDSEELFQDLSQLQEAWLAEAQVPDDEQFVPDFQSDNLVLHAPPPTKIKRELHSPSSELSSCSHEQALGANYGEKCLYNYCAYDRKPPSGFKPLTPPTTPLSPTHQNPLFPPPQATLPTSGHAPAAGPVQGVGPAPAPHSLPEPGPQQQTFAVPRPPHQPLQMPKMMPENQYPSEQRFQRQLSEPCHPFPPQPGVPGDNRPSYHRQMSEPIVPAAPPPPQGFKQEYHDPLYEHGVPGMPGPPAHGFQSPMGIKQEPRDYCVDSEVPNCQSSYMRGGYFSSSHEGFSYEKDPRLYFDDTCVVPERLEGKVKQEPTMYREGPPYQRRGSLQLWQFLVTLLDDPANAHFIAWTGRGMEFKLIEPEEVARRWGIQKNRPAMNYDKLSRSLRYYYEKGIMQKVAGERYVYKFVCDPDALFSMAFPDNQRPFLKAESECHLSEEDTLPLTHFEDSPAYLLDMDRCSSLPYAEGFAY
Method in brief: as §1

HSF1 = HSF1 (Homo sapiens, UniProt Q00613 1-529); conditions: protein: recombinant; tags: N-terminal GST; chain copies: 3; dsDNA, one strand shown
Chain of HSF1 (Q00613 whole entry): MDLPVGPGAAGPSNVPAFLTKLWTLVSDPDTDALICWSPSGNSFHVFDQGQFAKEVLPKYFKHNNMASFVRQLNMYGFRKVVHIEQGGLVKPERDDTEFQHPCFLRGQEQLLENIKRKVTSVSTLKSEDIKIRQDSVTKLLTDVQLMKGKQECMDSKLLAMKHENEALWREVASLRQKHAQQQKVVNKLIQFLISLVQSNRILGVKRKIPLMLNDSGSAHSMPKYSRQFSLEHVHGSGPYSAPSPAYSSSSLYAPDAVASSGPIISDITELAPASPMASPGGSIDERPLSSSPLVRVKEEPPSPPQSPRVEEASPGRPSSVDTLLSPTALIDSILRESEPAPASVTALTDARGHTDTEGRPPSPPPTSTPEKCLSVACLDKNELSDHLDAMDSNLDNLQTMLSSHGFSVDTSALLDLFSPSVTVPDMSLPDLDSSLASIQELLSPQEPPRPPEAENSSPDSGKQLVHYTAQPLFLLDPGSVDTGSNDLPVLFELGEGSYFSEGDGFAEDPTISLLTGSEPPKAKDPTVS
Method in brief: as §1

SPIC = biological target: T2, SPIC (Homo sapiens, UniProt Q8N5J4 1-248); conditions: protein: recombinant; tags: N-terminal GST; dsDNA, one strand shown
T2 sequence: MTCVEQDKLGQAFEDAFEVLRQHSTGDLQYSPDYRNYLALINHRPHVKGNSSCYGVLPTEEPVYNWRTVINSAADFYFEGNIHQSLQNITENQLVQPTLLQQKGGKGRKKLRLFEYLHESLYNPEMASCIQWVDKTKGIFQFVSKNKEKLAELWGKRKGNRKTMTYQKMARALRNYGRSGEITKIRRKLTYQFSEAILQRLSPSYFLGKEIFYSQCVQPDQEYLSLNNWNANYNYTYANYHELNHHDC
Method in brief: as §1

ELF4 = ELF4 (Homo sapiens, UniProt Q99607 1-663); conditions: protein: recombinant; tags: N-terminal GST; dsDNA, one strand shown
Chain of ELF4 (Q99607 whole entry): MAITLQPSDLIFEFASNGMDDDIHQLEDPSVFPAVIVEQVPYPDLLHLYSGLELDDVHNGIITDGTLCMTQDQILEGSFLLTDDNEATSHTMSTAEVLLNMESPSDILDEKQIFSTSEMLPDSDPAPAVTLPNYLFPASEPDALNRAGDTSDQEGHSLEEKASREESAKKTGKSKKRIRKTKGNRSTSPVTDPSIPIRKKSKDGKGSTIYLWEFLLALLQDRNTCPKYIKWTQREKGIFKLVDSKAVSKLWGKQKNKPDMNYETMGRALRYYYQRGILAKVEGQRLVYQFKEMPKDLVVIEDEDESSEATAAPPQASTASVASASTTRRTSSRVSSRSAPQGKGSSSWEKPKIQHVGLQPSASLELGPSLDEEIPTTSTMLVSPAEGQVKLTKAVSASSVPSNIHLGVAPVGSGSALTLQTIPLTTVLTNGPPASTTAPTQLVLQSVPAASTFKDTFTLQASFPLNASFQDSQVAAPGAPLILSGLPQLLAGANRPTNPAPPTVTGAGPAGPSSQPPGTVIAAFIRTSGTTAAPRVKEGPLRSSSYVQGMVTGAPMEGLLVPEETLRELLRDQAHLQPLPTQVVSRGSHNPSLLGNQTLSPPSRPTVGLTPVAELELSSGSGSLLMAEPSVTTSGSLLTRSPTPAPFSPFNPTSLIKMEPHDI
Method in brief: as §1

ELK4 = biological target: T3, ELK4 (Homo sapiens, UniProt P28324-2 1-405); conditions: protein: recombinant; tags: N-terminal GST; dsDNA, one strand shown
T3 sequence: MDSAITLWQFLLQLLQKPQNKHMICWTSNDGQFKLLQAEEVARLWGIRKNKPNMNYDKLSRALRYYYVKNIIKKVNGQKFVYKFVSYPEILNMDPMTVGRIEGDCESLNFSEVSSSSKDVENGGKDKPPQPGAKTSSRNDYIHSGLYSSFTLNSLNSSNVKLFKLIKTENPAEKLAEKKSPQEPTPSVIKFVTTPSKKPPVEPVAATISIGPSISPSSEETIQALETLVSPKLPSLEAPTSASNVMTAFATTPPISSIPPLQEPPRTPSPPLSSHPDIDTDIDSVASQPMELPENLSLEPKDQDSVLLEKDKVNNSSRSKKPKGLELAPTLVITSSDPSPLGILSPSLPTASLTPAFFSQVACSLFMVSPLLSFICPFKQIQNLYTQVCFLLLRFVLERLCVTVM
Method in brief: as §1

ETV2 = biological target: T4, ETV2 (Homo sapiens, UniProt O00321 1-342); conditions: protein: recombinant; tags: N-terminal GST; dsDNA, one strand shown
T4 sequence: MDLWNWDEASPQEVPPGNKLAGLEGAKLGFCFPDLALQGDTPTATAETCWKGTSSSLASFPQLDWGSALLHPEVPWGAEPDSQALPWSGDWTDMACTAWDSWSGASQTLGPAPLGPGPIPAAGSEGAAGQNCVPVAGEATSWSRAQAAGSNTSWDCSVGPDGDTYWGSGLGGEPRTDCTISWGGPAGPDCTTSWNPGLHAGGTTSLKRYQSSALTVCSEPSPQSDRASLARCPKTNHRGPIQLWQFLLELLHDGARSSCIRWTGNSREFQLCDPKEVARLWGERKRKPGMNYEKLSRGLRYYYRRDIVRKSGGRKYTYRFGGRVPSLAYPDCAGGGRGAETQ
Method in brief: as §1

ELF3 = biological target: T5, ELF3 (Homo sapiens, UniProt P78545 1-371); conditions: protein: recombinant; tags: N-terminal GST; dsDNA, one strand shown
T5 sequence: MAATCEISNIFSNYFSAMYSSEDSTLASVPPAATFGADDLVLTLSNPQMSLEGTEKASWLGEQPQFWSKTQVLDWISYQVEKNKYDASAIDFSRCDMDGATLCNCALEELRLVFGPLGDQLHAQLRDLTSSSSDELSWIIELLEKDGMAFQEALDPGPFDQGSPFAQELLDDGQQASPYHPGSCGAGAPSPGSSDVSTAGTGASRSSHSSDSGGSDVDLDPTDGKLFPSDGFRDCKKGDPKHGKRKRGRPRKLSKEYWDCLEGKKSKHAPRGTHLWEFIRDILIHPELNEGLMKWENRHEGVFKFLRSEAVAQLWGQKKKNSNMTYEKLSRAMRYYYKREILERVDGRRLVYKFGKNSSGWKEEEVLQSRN
Method in brief: as §1

CRX = CRX (Homo sapiens, UniProt O43186 1-299); conditions: protein: recombinant; tags: N-terminal GST; dsDNA, one strand shown
Chain of CRX (O43186 whole entry): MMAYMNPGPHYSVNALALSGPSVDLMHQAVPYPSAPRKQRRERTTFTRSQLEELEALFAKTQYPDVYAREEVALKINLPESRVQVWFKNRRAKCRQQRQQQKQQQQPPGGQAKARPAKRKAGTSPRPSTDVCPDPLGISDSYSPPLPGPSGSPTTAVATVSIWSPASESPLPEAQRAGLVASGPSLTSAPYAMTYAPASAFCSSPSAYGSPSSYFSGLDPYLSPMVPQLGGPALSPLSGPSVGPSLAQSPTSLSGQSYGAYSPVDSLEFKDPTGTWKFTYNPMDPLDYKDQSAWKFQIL
Method in brief: as §1

ETV1 = ETV1 (Homo sapiens, UniProt P50549 1-477); conditions: protein: recombinant; tags: N-terminal GST; dsDNA, one strand shown
Chain of ETV1 (P50549 whole entry): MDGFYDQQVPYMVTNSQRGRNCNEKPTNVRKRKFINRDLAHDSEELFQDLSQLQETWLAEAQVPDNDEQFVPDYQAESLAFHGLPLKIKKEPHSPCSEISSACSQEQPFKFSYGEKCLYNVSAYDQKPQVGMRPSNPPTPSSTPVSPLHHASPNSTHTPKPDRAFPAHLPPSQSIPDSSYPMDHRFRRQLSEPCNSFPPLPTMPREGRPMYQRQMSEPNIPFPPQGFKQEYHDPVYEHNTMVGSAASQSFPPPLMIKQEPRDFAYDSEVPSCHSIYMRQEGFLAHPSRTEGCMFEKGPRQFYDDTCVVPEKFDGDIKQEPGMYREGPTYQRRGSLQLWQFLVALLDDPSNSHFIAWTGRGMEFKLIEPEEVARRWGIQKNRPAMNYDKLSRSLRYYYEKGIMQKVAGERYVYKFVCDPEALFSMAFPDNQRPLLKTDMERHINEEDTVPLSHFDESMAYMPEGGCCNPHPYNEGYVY
Method in brief: as §1

Which results are given for ATTTTC?
binding signal (FEV): 1.35 fold enrichment (6-mer frequency, TF over GST control); binding signal (ETV5): 1.44 fold enrichment (6-mer frequency, TF over GST control); binding signal (HSF1): 2.04 fold enrichment (6-mer frequency, TF over GST control); binding signal (SPIC): 1.44 fold enrichment (6-mer frequency, TF over GST control); binding signal (ELF4): 1.64 fold enrichment (6-mer frequency, TF over GST control); binding signal (ELK4): 1.5 fold enrichment (6-mer frequency, TF over GST control); binding signal (ETV2): 1.63 fold enrichment (6-mer frequency, TF over GST control); binding signal (ELF3): 1.48 fold enrichment (6-mer frequency, TF over GST control); binding signal (CRX): 1.67 fold enrichment (6-mer frequency, TF over GST control); binding signal (ETV1): 1.4 fold enrichment (6-mer frequency, TF over GST control)
